# Nrf2 activator: qHTS of Nrf2 Activators; 0.31% of 410,000 active; Potency, µM (titrated, usually from 46.1 µM), without a hit: top-dose activation, most hits filed as activators; AID 624171, 2012; AREc32 ARE-luciferase reporter (MCF7-derived line), luminescence, 24 h; further: potency means the concentration at half of the fitted maximal effect; % of control where 0% means no effect; nearly all actives have a fitted effect of over 65% in size
#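 For detection, Steady-Glo was added and plates sat 30 min at RT; before that, AREc32_Fluc cells grown overnight in OPTI-MEM/5% FBS had been treated with 23 nL compound for 24 hr at 37 deg C.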
# Nrf2 block: Nrf2 qHTS screen for inhibitors | 2.1% of 360,000 active | A549 ARE-Fluc reporter, luciferase luminescence, 18-24 h | Potency, µM (series often up to 46 µM), without a hit: at the highest dose activity change, negative = inhibition, most hits filed as inhibitors; further: potency means the concentration at half of the fitted maximal effect; on the % scale 0 is the no-effect control and ±100 the full control effect; nearly all actives have a fitted effect of over 60% in size
#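 Cells were seeded and rested 2 h, then exposed to compounds for 18-24 h. CellTiter-Fluor was read first as a viability measure. BugLite was added 15 min before the final luminescent read of ARE-luciferase activity in A549 cells.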
# miR-21 act: qHTS Assay for Modulators of miRNAs and/orActivators of miR-21; HeLa miR-21 FLuc reporter, luciferase, 48 h; Potency, µM (series often up to 38.3 µM), for inactives: top-dose activity change, positive = activation, usual class: activators; 340,000 tested, under 10 active; AID 2288, 2010;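 further: % of control where 0% means no effect; miR-21 action dims this reporter so a rising signal means less miR-21 action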
#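 Compounds were titrated across several concentrations (up to approximately 40 uM) and incubated 48 hours with HeLa miR-21-FLuc reporter cells (miR-21 target sequence downstream of FLuc, endogenous miR-21). Readout was firefly luciferase luminescence after lytic detection reagent.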
# A549 viability: Nrf2 qHTS screen for inhibitors: counterscreen for cytotoxicity | 0.16% of 390,000 active | AID 504648, 2011 | A549 ARE-Fluc cells, CellTiter-Fluor viability, 18-24 h | Potency, µM (titrated, usually from 46 µM), for inactives: at the highest dose activity change, negative = cytotoxicity, usual class: inhibitors; further: potency means the concentration at half of the fitted maximal effect; on the % scale 0 is the no-effect control and ±100 the full control effect
#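 A549 ARE_Fluc cells in 5% FBS OPTI-MEM were exposed to compounds in concentration-response for 18-24 h at 37 deg C. Viability was read by CellTiter-Fluor fluorescence (Ex 405/Em 525) after 30 min, before the luciferase read.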
# GALK inh: qHTS Assay for Inhibitors of Human Galactokinase (GALK); P51570; Purified GALK, Kinase-Glo residual ATP luminescence; Potency, µM (highest dose often 57.5 µM), inactives show at the highest dose activity change, negative = inhibition, actives largely listed as inhibitors; 0.007% of 270,000 active; AID 1868, 2009; further: potency means the concentration at half of the fitted maximal effect; on the % scale 0 is the no-effect control and ±100 the full control effect
# Target sequence (P51570 whole entry, looked up): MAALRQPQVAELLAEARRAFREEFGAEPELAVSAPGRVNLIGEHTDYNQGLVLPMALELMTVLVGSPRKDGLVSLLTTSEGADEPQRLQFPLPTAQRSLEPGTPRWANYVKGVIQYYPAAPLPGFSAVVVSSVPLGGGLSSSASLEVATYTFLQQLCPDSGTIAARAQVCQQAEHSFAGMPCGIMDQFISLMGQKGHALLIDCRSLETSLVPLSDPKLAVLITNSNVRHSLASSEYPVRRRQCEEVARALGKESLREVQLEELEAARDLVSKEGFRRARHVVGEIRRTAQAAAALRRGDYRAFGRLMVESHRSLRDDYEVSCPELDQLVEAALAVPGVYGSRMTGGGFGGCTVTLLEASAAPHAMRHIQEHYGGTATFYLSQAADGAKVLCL
#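 Galactose (100 uM) and ATP (35 uM) were turned over by 5 nM GALK for 1 h at RT. Kinase-Glo Plus then converted the remaining ATP into a luminescent signal.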
# PI4K2A inh: qHTS for small molecular inhibitors of PI4K2A; purified PI4K2A, ADP-Glo luminescence, 1 h; hits give low values; activity change, negative = inhibition, % at 76.9 µM; 0.13% of 420,000 active; AID 1346378, 2018; in the data active means activity change below about -50%; inconclusive means mostly about -30% to -49%;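 further: -100% = wells without enzyme as full effect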
#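 Compounds are screened against recombinant PI4K2A using PI as substrate and ATP, the latter dispensed at 300 microM. Reactions run one hour at ambient temperature before ADP-Glo detection; full inhibition defined by wells lacking enzyme.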
# An asterisk follows results filed as active; ? = inconclusive; . = no result given. Compounds with a hit are over-represented: about 2.2% of the library has one in this group of screens. Unless noted, the call rests on the fitted dose curve; in most records, active means well fitted curve in the direction sought with a large enough effect; inconclusive means small, poorly fitted or top-dose-only effect, or another doubt; inactive means no such curve, though single readings can be large; an effect the other way counts as inactive or inconclusive.
SMILES,Nrf2 activator,Nrf2 block,miR-21 act,A549 viability,GALK inh,PI4K2A inh
CC(=O)Nc1sc2c(c1-c1nc3ccccc3s1)CCCN(C(C)C)C2,.,.,.,.,.,-6
Nc1c(N2CCCC2)cc(Cl)c2nonc12,1%,16µM*,-6%,?,2%,-66*
COc1ccc(OCc2nc3ccccc3[nH]2)cc1,0%,?,-27%,-4%,0%,-4
C/C(=N\NC(=O)c1nnn(-c2nonc2N)c1CN(C)c1ccccc1)c1ccccc1O,-1%,8.2µM*,27%,-18%,6%,4
Cc1cccc(C(=O)N(CCc2ccccc2)Cc2ccccc2)c1[N+](=O)[O-],0%,21µM*,6%,?,3%,0
CCN(Cc1ccccc1)S(=O)(=O)c1cc(C(=O)NCC2CCCCC2)ccc1OC,0%,12µM*,24%,-22%,-1%,-1
Cc1ccc2c(c1)c(=O)c(C(=O)c1ccc3c(c1)OCO3)cn2Cc1ccc(Cl)cc1,3%,23µM*,26%,-14%,.,-7
O=C(COC(=O)c1ccc[nH]c1=O)Nc1ccc(S(=O)(=O)N2CCCC2)cc1,0%,0%,-1%,-25%,0%,-5
CCc1oc2c(C)c(O)ccc2c(=O)c1-c1ccc2ccccc2n1,0%,6%,-3%,-6%,6%,-52*
CN(C)/N=C/C=C1\CCC/C(=C\c2ccc(F)c(F)c2)C1=O,18µM*,?,?,-28%,-2%,9
COc1ccc(NC(=O)CN2c3cccc4cccc(c34)S2(=O)=O)c(OC)c1,-1%,4%,-7%,3%,0%,9
CCC[C@H]1[C@@H](NS(=O)(=O)c2ccccc2[N+](=O)[O-])CC[C@@]23CCCN2C(=O)CCC[C@@H]13,.,.,.,.,.,-2
Cc1ccc(S(=O)(=O)c2nc(Nc3ccccc3C#N)sc2Cl)cc1,-1%,5%,0%,0%,-1%,1
Cc1cc(C)cc(C(=O)OCCCN(C)C2CN(Cc3cn(Cc4ccc([N+](=O)[O-])cc4)nn3)S(=O)(=O)C2)c1 (stereo unspecified),.,.,.,.,.,-2
CCCCNC(=O)CSc1nc(CCC)nc2ccccc12,8%,-29%,-1%,-8%,5%,2
CC(=O)NC1=CC(=O)c2nonc2C1=O,.,2.9µM*,.,7.3µM*,.,.
CC1(C)OC2CC3C4CC(F)C5=CC(=O)C=CC5(C)C4(F)C(O)CC3(C)C2(C(=O)CO)O1 (stereo unspecified),1%,?,-27%,-11%,-1%,3
CC(O)C(NS(=O)(=O)c1ccc(Cl)cc1)C(=O)OCC(=O)c1c[nH]c2ccccc12 (stereo unspecified),10%,-17%,21%,3%,-1%,0
COc1ccccc1Nc1cc2ccccc2c(=O)[nH]1,.,99%,.,?,.,.
CC1(C2CC2)NC(=O)N(CC(=O)N2CCN(c3cccc(C(F)(F)F)c3)CC2)C1=O (stereo unspecified),0%,12µM*,.,-20%,.,0
CC(C)(C)N(NC(=O)NCCCl)C(=O)c1ccccc1Cl,.,.,.,.,.,-3
N#Cc1nc(-c2ccco2)oc1N1CCN(c2ccccc2)CC1,1%,?,-11%,-3%,-1%,-13
O=C(Nc1ccc(N2CCCCC2)c(S(=O)(=O)Nc2ccccc2Cl)c1)c1cccnc1,0%,?,.,-5%,.,4
O=C1CCCC2=C1C1(CCSC1)N=C(Nc1nc3ccccc3o1)N2 (stereo unspecified),.,-5%,.,-2%,.,.
COc1cccc2sc3ccc(C#Cc4ccc(N)cc4)cc3c(=O)c12,-1%,?,-36%,?,.,-8
O=C(c1ccc(CNS(=O)(=O)c2ccccc2)cc1)N1CCN(Cc2ccccc2)CC1,0%,13µM*,20%,-15%,2%,5
COc1ccc(CCNc2oc(Cc3cccc4ccccc34)nc2C#N)cc1OC,-1%,21µM*,7%,-25%,-1%,1
CC(=O)Oc1ccc(C(=O)Nc2cccc(-c3nnc(-c4ccco4)o3)c2)cc1,4%,16µM*,0%,?,-3%,9

# Screens: PubChem BioAssay, National Center for Advancing Translational Sciences (NCATS)
